# Measured values reported in PubChem BioAssay.
# Results filed as inconclusive are left out. The source made the active and inactive calls. Unless noted, cut-off not given; nearly all actives show AC50 up to about 26 µM.
# What was measured:
# [1] = growth inhibition of DIPG glioma cells, dose response, cell-based, SU-DIPG-XVII, MIPE5.0, CellTiter-Glo, qHTS (AID 1347060); conditions: SU-DIPG-XVII viability, CellTiter-Glo ATP luminescence;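 on AC50: cells exposed to compound for 48 hours before viability readout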
# [2] = growth inhibition of DIPG glioma cells, dose response, cell-based, SU-DIPG-XIII, MIPE5.0, CellTiter-Glo, qHTS (AID 1347064; cut-off not given, nearly all actives have AC50 up to about 23 µM;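 on AC50: cells exposed to compound for 48 hours before the viability read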); conditions: SU-DIPG-XIII viability, CellTiter-Glo ATP luminescence
# [3] = viability loss in pontine glioma line – cell-based, SU-DIPG-XXV, MIPE5.0, CellTiter-Glo, qHTS, dose response (AID 1347065); conditions: CellTiter-Glo ATP luminescence;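 further: cells exposed to compound for 48 hours before ATP readout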
# [4] = JHH-DIPG-1 glioma cell viability, MIPE5.0 library, CellTiter-Glo luminescence, qHTS (AID 1347067); conditions: JHH-DIPG-1 glioma viability, CellTiter-Glo ATP luminescence;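 further: cells exposed to compound for 48 hours before readout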
# [5] = SU-DIPG-XXV glioma cell viability, MIPE5.0 library, qHTS (AID 1347068; cut-off not given, nearly all actives have IC50 up to about 30 µM;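 on IC50: cells exposed to compound for 48 hours before viability readout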)
# [6] = sensitizers of A549 cells to miR-34 induction, primary screen, imaging, A549 dox-inducible miR-34, nuclei and caspase counts (AID 1347080;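 active means compounds whose cell count with miR-34 switched on is under 0.7 times the count with it off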); conditions: A549 miR-34 inducible, Hoechst nuclei count, 48 h
# [7] = survival rescue of mitochondrial mutant cells in low glucose, primary screen, MELAS cybrids, Rieske KO mouse fibroblasts, CellTiter-Glo (AID 1508586;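 active means mean z-score across replicates of 1.96 or higher in either the MELAS or the Rieske mutant cell line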;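 further: z relative to plate mean and SD of compound and empty wells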)
# [8] = stronger effect = lower value, cell number ratio, induced over uninduced
# [9] = measured here: relative caspase fold change +Dox/-Dox
# [10] = measured here: total cells with miR-34 induction, stronger effect = lower value
# [11] = measured here: total cells without miR-34 induction
# [12] = MELAS cybrid survival, CellTiter-Glo 48 h, stronger effect = higher value
# [13] = Rieske KO mouse fibroblast survival, CellTiter-Glo 72 h
smiles,measurement,setting,value
CN(C)c1ccc(-c2nc3ncc(Cl)c(N4CCN(CC(=O)Nc5nccs5)CC4)c3[nH]2)cc1,AC50,[1],2.29 µM (active)
same,AC50,[2],7.23 µM (active)
same,AC50,[3],3.23 µM (active)
same,AC50,[4],2.29 µM (active)
same,outcome,[5],inactive
same,fold change,[6]; [8],1.06 (inactive)
same,fold change,[6]; [9],0.825
same,cell count,[6]; [10],2120
same,cell count,[6]; [11],2000
same,z-score,[7]; [12],2.54 (active)
same,z-score,[7]; [13],-0.697
Cc1ccc(Nc2ncc3c(n2)N(C)C(=O)N(c2cc(NC(=O)c4cccc(C(F)(F)F)c4)ccc2C)C3)cn1,AC50,[1],0.105 µM (active)
same,AC50,[2],0.0742 µM (active)
same,AC50,[3],0.0118 µM (active)
same,IC50,[5],0.0742 µM (active)
C[C@H]1COCCN1c1cc(C2(S(=O)(=O)C3CC3)CC2)nc(-c2ccc(NC(=S)NCCO)cc2)n1,AC50,[1],0.295 µM (active)
same,AC50,[2],0.332 µM (active)
same,AC50,[3],0.0263 µM (active)
same,IC50,[5],4.68 µM (active)
COc1cc2ncnc(Oc3cccc(NC(=O)Nc4cc(C(C)(C)C(F)(F)F)on4)c3)c2cc1OC,AC50,[1],5.9 µM (active)
same,AC50,[2],16.6 µM (active)
same,AC50,[3],10.5 µM (active)
same,AC50,[4],14.8 µM (active)
same,fold change,[6]; [8],0.934 (inactive)
same,fold change,[6]; [9],0.373
same,cell count,[6]; [10],3270
same,cell count,[6]; [11],3490
same,z-score,[7]; [12],-0.488 (inactive)
same,z-score,[7]; [13],1.15
C/C(=N\NC(=O)c1cccc(S(=O)(=O)N2CCOCC2)c1)c1cc(Cl)ccc1O,AC50,[1],18.6 µM (active)
same,AC50,[2],9.34 µM (active)
same,AC50,[3],16.6 µM (active)
same,outcome,[5],inactive
N#CCC1(n2cc(-c3ncnc4[nH]ccc34)cn2)CN(C2CCN(C(=O)c3ccnc(C(F)(F)F)c3F)CC2)C1,outcome,[1],inactive
same,outcome,[2],inactive
same,outcome,[3],inactive
same,outcome,[5],inactive
C[C@@H](c1ccc2nccn2c1)n1nnc2ncc(-c3cnn(C)c3)nc21,outcome,[1],inactive
same,outcome,[2],inactive
same,outcome,[3],inactive
same,outcome,[5],inactive
CC(=O)N1CCC(Nc2cc(C(=O)NC[C@H](O)CN3CCc4ccccc4C3)ncn2)CC1,outcome,[1],inactive
same,outcome,[2],inactive
same,outcome,[3],inactive
same,outcome,[5],inactive
C[C@@H](O)[C@@H]1NC(=O)[C@H](CCCCN)NC(=O)[C@@H](Cc2c[nH]c3ccccc23)NC(=O)[C@H](Cc2ccccc2)NC(=O)[C@@H](NC(=O)[C@H](N)Cc2ccccc2)CSSC[C@@H](C(=O)N[C@H](CO)[C@@H](C)O)NC1=O,outcome,[1],inactive
same,outcome,[2],inactive
same,outcome,[3],inactive
same,outcome,[4],inactive
same,fold change,[6]; [8],0.862 (inactive)
same,fold change,[6]; [9],0.995
same,cell count,[6]; [10],9290
same,cell count,[6]; [11],10800
same,z-score,[7]; [12],0.396 (inactive)
same,z-score,[7]; [13],-0.498
Cc1ccc(S(=O)(=O)Cc2nc(-c3ccc(C(=O)NCc4cccnc4)cc3)oc2C)cc1,AC50,[1],0.0525 µM (active)
same,AC50,[2],0.0166 µM (active)
same,AC50,[3],0.0148 µM (active)
same,AC50,[4],0.0209 µM (active)
same,fold change,[6]; [8],0.957 (inactive)
same,fold change,[6]; [9],0.598
same,cell count,[6]; [10],5090
same,cell count,[6]; [11],5320
same,z-score,[7]; [12],-0.778 (inactive)
same,z-score,[7]; [13],-0.8
CNC(=O)c1cccc2cc(Oc3ccnc4cc(OCC5(N)CC5)c(OC)cc34)ccc12,AC50,[1],1.48 µM (active)
same,AC50,[2],1.32 µM (active)
same,AC50,[3],1.86 µM (active)
same,IC50,[5],7.42 µM (active)
COc1ccc([C@@H](O)[C@@H](C)Oc2ccc([C@H]3O[C@H](c4ccc(O[C@H](C)[C@H](O)c5ccc(OC)c(OC)c5)c(OC)c4)[C@H](C)[C@H]3C)cc2OC)cc1OC,AC50,[1],20.9 µM (active)
same,AC50,[2],5.9 µM (active)
same,AC50,[3],10.5 µM (active)
same,IC50,[5],11.8 µM (active)
COc1ncc(-c2ccc3c(Nc4cc(Oc5cc(F)cc(F)c5)cc(C(=O)O)c4)c(S(=O)(=O)NC4CC4)cnc3c2)c(OC)n1,outcome,[1],inactive
same,outcome,[2],inactive
same,outcome,[3],inactive
same,outcome,[5],inactive
Cc1ccc(-n2nc(C(C)(C)C)cc2NC(=O)NCc2cc(F)ccc2Oc2ccc3c(cnn3CCO)c2)cc1,AC50,[1],10.5 µM (active)
same,AC50,[2],6.61 µM (active)
same,AC50,[3],5.25 µM (active)
same,IC50,[5],18.6 µM (active)
COc1cc([C@@H](CC(=O)O)c2ccc(C)c(CN3C[C@@H](C)Oc4ccccc4S3(=O)=O)c2)cc2nnn(C)c12,outcome,[1],inactive
same,outcome,[2],inactive
same,outcome,[3],inactive
same,outcome,[5],inactive
Cc1ncc(NC(=O)c2ccc(CN3CCN(C)CC3)c(C(F)(F)F)c2)cc1Nc1nccc(-c2cccnc2)n1,AC50,[1],23.5 µM (active)
same,AC50,[2],9.34 µM (active)
same,AC50,[3],18.6 µM (active)
same,outcome,[5],inactive
Cc1cc(F)c(C(=O)Nc2cccc(-c3nncn3C(C)C)n2)cc1-n1cnc(C2CC2)c1,AC50,[1],16.6 µM (active)
same,AC50,[2],18.6 µM (active)
same,AC50,[3],18.6 µM (active)
same,IC50,[5],18.6 µM (active)
O=C(c1ccc(NS(=O)(=O)c2cccc3cccnc23)cc1)N1CCN(CC2CC2)CC1,outcome,[1],inactive
same,outcome,[2],inactive
same,outcome,[3],inactive
same,outcome,[5],inactive
CCOC(=O)[C@@]1(CCCCCCOc2ccc(Cl)cc2)CO1,outcome,[1],inactive
same,outcome,[2],inactive
same,outcome,[3],inactive
same,outcome,[5],inactive
O=C(O)c1ccc(CN2CCC(CN[C@@H]3C[C@H]3c3ccccc3)CC2)cc1,outcome,[1],inactive
same,outcome,[2],inactive
same,outcome,[3],inactive
same,outcome,[5],inactive
